# Experimental data taken from PubChem BioAssay AID504339 (National Center for Advancing Translational Sciences (NCATS), 2011).
# The whole screen tested about 390,000 compounds, of which about 17,000 (4.4%) were called active. Where a call stands in place of a potency, no number is given. About 8% were inconclusive and are not listed. Calls come from the whole dose curve; as a rule, active = well fitted inhibition curve with a large enough effect; inconclusive = small, poorly fitted or top-dose-only effect; inactive = no such curve, though single readings can be large or run the other way. Many of the other results were omitted from the sample, so actives are more common in it than they were.
# Target: Lysine-specific demethylase 4A (Homo sapiens) (UniProt O75164)
# Assay: qHTS Assay for Inhibitors of JMJD2A-Tudor Domain; note: nearly all actives have a fitted effect of over 50% in size
# Details: AlphaScreen JMJD2A-Tudor / H3K4me3 peptide binding; series mostly up to 114 µM
# Potency is the fitted concentration of half-maximal effect.
# Sequence of Lysine-specific demethylase 4A (Homo sapiens) (O75164 whole entry, looked up, the tested form may be a part): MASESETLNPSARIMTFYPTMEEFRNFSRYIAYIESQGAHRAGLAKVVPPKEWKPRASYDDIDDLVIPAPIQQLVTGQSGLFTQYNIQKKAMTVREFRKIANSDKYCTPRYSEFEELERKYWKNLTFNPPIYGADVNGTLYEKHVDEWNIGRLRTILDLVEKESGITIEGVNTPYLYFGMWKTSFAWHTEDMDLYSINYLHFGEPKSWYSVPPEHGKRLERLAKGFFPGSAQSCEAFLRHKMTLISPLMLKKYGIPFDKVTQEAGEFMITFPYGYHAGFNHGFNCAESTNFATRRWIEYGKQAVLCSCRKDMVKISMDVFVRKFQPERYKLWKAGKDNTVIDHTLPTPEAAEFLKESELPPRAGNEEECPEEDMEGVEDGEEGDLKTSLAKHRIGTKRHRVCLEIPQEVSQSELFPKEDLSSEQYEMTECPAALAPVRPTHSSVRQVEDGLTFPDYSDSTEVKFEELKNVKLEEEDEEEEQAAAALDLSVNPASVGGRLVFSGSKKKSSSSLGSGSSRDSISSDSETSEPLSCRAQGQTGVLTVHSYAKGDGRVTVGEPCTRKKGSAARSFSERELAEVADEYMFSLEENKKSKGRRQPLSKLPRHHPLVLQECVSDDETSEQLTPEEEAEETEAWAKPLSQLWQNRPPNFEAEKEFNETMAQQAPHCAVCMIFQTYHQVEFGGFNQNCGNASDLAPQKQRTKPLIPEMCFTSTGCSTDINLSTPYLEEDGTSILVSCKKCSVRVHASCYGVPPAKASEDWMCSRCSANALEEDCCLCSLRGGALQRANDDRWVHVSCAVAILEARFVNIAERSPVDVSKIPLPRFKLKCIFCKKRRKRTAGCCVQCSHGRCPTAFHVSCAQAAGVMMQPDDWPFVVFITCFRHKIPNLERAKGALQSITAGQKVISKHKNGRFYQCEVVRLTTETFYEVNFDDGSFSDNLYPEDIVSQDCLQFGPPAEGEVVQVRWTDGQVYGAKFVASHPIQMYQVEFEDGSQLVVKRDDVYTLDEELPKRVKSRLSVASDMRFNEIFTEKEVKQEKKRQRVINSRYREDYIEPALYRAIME
row,Compound,Potency
1,COc1ccc(-n2c(C)nc3c(cnn3-c3ccc(F)cc3)c2=O)cc1,inactive
2,CCN(C(=O)CSc1ncn[nH]1)c1cccc2ccccc12,3.16 µM (active)
3,CSCc1ccc(C(=O)Nc2cc(C)cc(C)c2)cc1,inactive
4,C#CC(C)(CC)NC(=O)Cn1nnc(-c2ccc(OCc3c(F)cccc3Cl)cc2)n1 (configuration not stated),inactive
5,Cc1cccc2nc(-c3ccc(Cl)s3)c(Nc3ccc4c(c3)OCCO4)n12,31.6 µM (active)
6,COc1ccc(N2C(=O)CC(SC(C)C)C2=O)cc1 (configuration not stated),inactive
7,CCN(CC)CCNC(=O)Cn1ncc2c3ccccc3n(Cc3ccccc3C)c2c1=O,inactive
8,CCN(CC)CCOCCOc1ccc(Cl)c2ccccc12,25.1 µM (active)
9,CCCCN1CC(c2nc3ccccc3n2CCCCOc2ccc(C)cc2C)CC1=O (configuration not stated),inactive
10,Cc1ccc(OCC(=O)OCc2cc(=O)n3nc(C4CC4)sc3n2)cc1C,inactive
11,Cc1cccc(NC(=O)Cn2c(=O)n(CCC(C)C)c(=O)c3cccnc32)c1,inactive
12,CCOc1ccccc1C(=O)NCC(c1ccc(N(C)C)cc1)N1CCCC1 (configuration not stated),inactive
13,CC1CCCCN1S(=O)(=O)c1ccc(F)c(C(=O)Nc2ccccc2C(F)(F)F)c1 (configuration not stated),inactive
14,CCCC(C(=O)OCCN(CC)CC)(c1ccccc1)c1ccccc1,inactive
15,CCOc1ccccc1NC(=O)CCS(=O)(=O)c1cccc2nsnc12,inactive
16,Cc1cc([N+](=O)[O-])ccc1NS(=O)(=O)c1ccccc1,inactive
17,S=c1[nH]nc(-c2ccccc2)n1/N=C/c1c[nH]c2ccccc12,89.1 µM (active)
18,Cc1onc(-c2ccccc2Cl)c1C(=O)NCCn1ccc2ccccc21,inactive
19,O=C(Cn1c(=O)n(-c2ccc(F)cc2)c(=O)c2sccc21)Nc1cccc(C(F)(F)F)c1,inactive
20,COc1ccc2cc(C3=CC(=O)C[C@H](c4ccc5c(c4)OCO5)C3)ccc2c1,inactive
21,O=C(CCc1nc(CN2CCN(S(=O)(=O)c3ccc(Cl)cc3)CC2)no1)N1CCCCC1,inactive
22,CC1=NNC(=O)C1CCC(=O)N/N=C(\C)c1ccc(Cl)cc1 (configuration not stated),inactive
23,O=C(O)/C=C/C(=O)NNc1ccc([N+](=O)[O-])cc1,31.6 µM (active)
24,C=CCn1c(C23CC4CC(CC(C4)C2)C3)n[nH]c1=S,11.2 µM (active)
25,Cc1cc2c(s1)c1cnn(Cc3cc(F)c(Cl)cc3Cl)c(=O)c1n2C,inactive
26,O=C(NCc1ccccc1)c1cc(-c2cccc(Cl)c2)on1,inactive
27,CC(=O)N1c2ccccc2CC1C(=O)N1CCN(c2ccc(F)cc2)CC1 (configuration not stated),inactive
